Measurements published in PubChem BioAssay (NCATS).
Records with an inconclusive call do not appear. Where a call stands in place of a potency, no number is given. Activity calls are given as the source filed them. Unless noted, the call rests on the fitted dose curve; in most records, active means well fitted curve in the direction sought with a large enough effect; inconclusive means small, poorly fitted or top-dose-only effect, or another doubt; inactive means no such curve, though single readings can be large; an effect the other way counts as inactive or inconclusive.

Columns and labels:
[1] = qHTS assay to identify small molecule inhibitors of chordoma cells - UCH-1 (AID 1259355); conditions: UCH-1 chordoma viability, CellTiter-Glo, 48 h, combination; series mostly up to 46.1 µM; further: nearly all actives have a fitted effect of over 55% in size; further: potency means the concentration at half of the fitted maximal effect
Procedure, shortened: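 Seed 800 cells per well; incubate overnight at 37 C, 5% CO2. Add test compounds (15 concentrations), then the auranofin–topoisomerase-agent combination. Incubate 48hr, add CellTiter-Glo, wait 30min, read luminescence.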

[2] = qHTS assay to identify small molecule inhibitors of chordoma cells - UCH-2 (AID 1259356); conditions: UCH-2 chordoma viability, CellTiter-Glo ATP luminescence, 48 h; series mostly up to 46.1 µM; further: potency means the concentration at half of the fitted maximal effect
[3] = P-glycoprotein substrates identified in KB-8-5-11 adenocarcinoma cell line, qHTS therapeutic library screen (AID 1346987); conditions: KB-8-5-11 (P-gp overexpressing) viability, CellTiter-Glo, 72 h; series mostly up to 44.5 µM; further: nearly all actives have a fitted effect of over 65% in size; further: potency means the concentration at half of the fitted maximal effect
Procedure, shortened: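 Steps: plate 500 KB-8-5-11 cells/well in DMEM + 10% FCS (colchicine removed); pin compounds in dose-response; incubate 72 h, 37 degree C, 5% CO2; add CellTiter-Glo, 5 min; read luminescence.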

[4] = Natriuretic polypeptide receptor (hNpr1) antagonism - Pilot counterscreen GloSensor control cell line (AID 1347045; calls by dose curve); conditions: HEK293 cGMP GloSensor cells, SNP-stimulated luminescence, 20 min; series mostly up to 38.3 µM
Procedure, shortened: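 Luminescence was read before and 20 min after adding 50 uM SNP, which stimulates soluble guanylyl cyclase. The HEK293 cells expressing the GloSensor cGMP sensor had been preloaded with 2% reagent for 2 h and treated with compound.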

[5] = biological target: Atrial natriuretic peptide receptor 2 (Homo sapiens) (UniProt P20594); experiment: Natriuretic polypeptide receptor (hNpr2) antagonism - Pilot subtype selectivity assay (AID 1347050; calls by dose curve); conditions: NPR2-expressing cells, cGMP antagonist-mode read-out; series mostly up to 38.3 µM
Procedure, shortened: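 Pilot selectivity screen against hNpr2: HEK293 cGMP-sensor cells are treated with LOPAC1280 compounds, then with hNppC peptide at 1 nM final. The cGMP-driven luminescence change over 20 min at room temperature is the read-out.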

[6] = biological target: T1, Tyrosine-protein phosphatase non-receptor type substrate 1 (Homo sapiens) + Leukocyte surface antigen CD47 (Homo sapiens) (UniProt P78324+Q08722); experiment: CD47-SIRPalpha protein protein interaction - LANCE assay qHTS validation (AID 1347057; active means well fitted curve in the direction sought with a large enough effect in the signal ratio, with a control signal flat, not every such curve was filed as active; the % refers to the signal ratio); conditions: Recombinant CD47-His / biotin-SIRPalpha, TR-FRET ratio; series mostly up to 38.3 µM
Procedure, shortened: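 First, His-tagged CD47 and Eu-labelled anti-His antibody met the compound for 30 min; next, site-specifically biotinylated SIRPalpha was added for 30 min; finally streptavidin-APC was added before reading the TR-FRET ratio.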

[7] = biological target: T1, Tyrosine-protein phosphatase non-receptor type substrate 1 (Homo sapiens) + Leukocyte surface antigen CD47 (Homo sapiens); experiment: CD47-SIRPalpha protein protein interaction - HTRF assay qHTS validation (AID 1347058; active means well fitted curve in the direction sought with a large enough effect in the signal ratio, not every such curve was filed as active; the % refers to the signal ratio;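 further: recombinant soluble extracellular CD47 with His tag and biotinylated SIRPalpha domains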); conditions: TR-FRET HTRF CD47-His / biotin-SIRPalpha binding, ratio 665/615; series mostly up to 38.3 µM
Procedure, shortened: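 TR-FRET read (Ch1/Ch2 ratio) of soluble extracellular CD47 and Avi-biotinylated SIRPalpha domains in PBS pH 7.4 with 0.05% IGEPAL; 7-point compound titration. Sequential 30 min room-temperature steps; non-biotinylated SIRPalpha as control inhibitor.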

[8] = biological target: T1, Tyrosine-protein phosphatase non-receptor type substrate 1 (Homo sapiens) + Leukocyte surface antigen CD47 (Homo sapiens); experiment: CD47-SIRPalpha protein protein interaction - Alpha assay qHTS validation (AID 1347059); conditions: AlphaScreen CD47-His/biotin-SIRPalpha binding, LOPAC; series mostly up to 38.3 µM;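 further: bead proximity luminescence from CD47 binding SIRPalpha after compound preincubation with SIRPalpha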
Procedure, shortened: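 Binding is measured by AlphaScreen proximity: Ni-NTA acceptor beads capture His-CD47, streptavidin donor beads capture biotin-SIRPalpha. Each of three additions (SIRPalpha with compound, CD47, beads) incubates 30 min at room temperature protected from light.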

[9] = biological target: Parathyroid hormone/parathyroid hormone-related peptide receptor (Homo sapiens) (UniProt Q03431); experiment: qHTS for PTHR1 Agonists: Optimization Screen against the NCGC LOPAC library (AID 1347079); conditions: HEK293 GP2 PTHR1 GloSensor cAMP luminescence, 1 h; series mostly up to 57.1 µM;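 further: GloSensor cAMP luminescence in HEK-293 GP2 cells expressing human PTHR1 with IBMX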
Procedure, shortened: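 Agonist readout: GloSensor cAMP luminescence, read after 15 min at room temperature. HEK-293-derived GP2 line carries PTHR1; compounds tested as a titration for 1 hr at 37C in presence of IBMX. M-PTH (1-15) served as control.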

[10] = qHTS for Inhibitors of the Functional Ribonucleoprotein Complex (vRNP) of Lassa (LASV) Arenavirus: LASV Primary Screen - GLuc reporter signal (AID 1347082; calls by dose curve; tested in HEK293 reporter line; further: nearly all actives have a fitted effect of over 60% in size); conditions: LASV minigenome vRNP, Gaussia luciferase reporter; series mostly up to 57.5 µM
[11] = NS1 protein of Zika virus - qHTS assay to identify small molecule inhibitors in human HEK 293 cells (AID 1347053); conditions: HEK293 ZIKV MR766 infection, NS1 TR-FRET, 24 h; series mostly up to 46.1 µM; further: nearly all actives have a fitted effect of over 55% in size
Procedure, shortened: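 HEK 293 cells, seeded 20 h at 37 C, were pretreated with compound 1 h, then infected with ZIKV MR766 (MOI = 0.5) for 24 h. NS1 was read by TR-FRET with two anti-NS1 antibodies, normalized to uninfected and infected wells.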

[12] = qHTS Screen of the MIPE 4.0 Collection Against Ewings Sarcoma (TC32) (AID 1259256); conditions: TC32 Ewing sarcoma viability, CellTiter-Glo, 48 h; series mostly up to 45.8 µM; further: nearly all actives have a fitted effect of over 45% in size; further: potency means the concentration at half of the fitted maximal effect
Procedure, shortened: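 CellTiter-Glo luminescence after 48 h compound exposure (titration) gave viability; percent activity used DMSO-treated cells as no inhibition and medium-only wells as full inhibition. Cells grown in RPMI/5% FBS, dosed 4 h post-seeding.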

[13] = biological target: Atrial natriuretic peptide receptor 1 (Homo sapiens) (UniProt P16066); experiment: Natriuretic polypeptide receptor (hNpr1) antagonism - Pilot screen (AID 1347049; calls by dose curve;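 further: agonist-evoked cGMP luminescence read 20 min after hNppA addition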); conditions: hNpr1 cells, antagonist mode cGMP read-out; series mostly up to 57.5 µM
Procedure, shortened: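 Readout is cGMP-driven firefly luciferase luminescence in HEK293 cells carrying hNpr1 and a PDE5-domain GloSensor, read before and 20 min after 0.1 nM hNppA stimulation. Cells had 2% substrate reagent for 2 h and test compound for 30 min.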

Atrial natriuretic peptide receptor 2 (Homo sapiens), sequence (P20594 whole entry, looked up): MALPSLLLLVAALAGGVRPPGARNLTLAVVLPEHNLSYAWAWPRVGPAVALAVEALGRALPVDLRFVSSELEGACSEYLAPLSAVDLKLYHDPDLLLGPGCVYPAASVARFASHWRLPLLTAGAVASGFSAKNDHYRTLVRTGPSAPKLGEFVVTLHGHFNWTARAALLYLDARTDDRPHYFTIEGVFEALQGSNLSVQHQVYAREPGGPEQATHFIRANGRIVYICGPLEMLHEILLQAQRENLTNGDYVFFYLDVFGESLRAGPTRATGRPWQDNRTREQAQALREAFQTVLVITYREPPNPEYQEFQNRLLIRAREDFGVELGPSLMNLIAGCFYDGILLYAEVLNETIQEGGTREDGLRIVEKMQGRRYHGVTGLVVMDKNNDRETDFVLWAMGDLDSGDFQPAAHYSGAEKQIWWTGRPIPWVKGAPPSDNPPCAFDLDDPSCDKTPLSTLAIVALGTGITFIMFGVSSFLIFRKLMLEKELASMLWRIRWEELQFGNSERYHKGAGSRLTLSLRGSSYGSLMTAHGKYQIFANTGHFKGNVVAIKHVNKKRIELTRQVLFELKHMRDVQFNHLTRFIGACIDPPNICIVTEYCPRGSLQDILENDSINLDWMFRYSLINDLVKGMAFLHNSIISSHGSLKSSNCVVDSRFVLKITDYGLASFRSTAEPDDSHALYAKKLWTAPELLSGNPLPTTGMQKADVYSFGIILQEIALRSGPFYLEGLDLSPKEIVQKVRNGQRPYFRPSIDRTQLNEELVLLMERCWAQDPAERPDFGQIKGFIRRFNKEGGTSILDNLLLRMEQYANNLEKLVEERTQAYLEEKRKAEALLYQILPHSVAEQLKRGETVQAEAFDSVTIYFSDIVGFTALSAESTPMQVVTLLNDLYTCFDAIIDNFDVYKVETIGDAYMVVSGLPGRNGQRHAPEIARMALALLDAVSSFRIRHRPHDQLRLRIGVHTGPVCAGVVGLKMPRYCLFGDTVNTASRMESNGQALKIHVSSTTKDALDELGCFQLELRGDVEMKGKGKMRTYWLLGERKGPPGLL
T1 sequence (P78324 whole entry, looked up): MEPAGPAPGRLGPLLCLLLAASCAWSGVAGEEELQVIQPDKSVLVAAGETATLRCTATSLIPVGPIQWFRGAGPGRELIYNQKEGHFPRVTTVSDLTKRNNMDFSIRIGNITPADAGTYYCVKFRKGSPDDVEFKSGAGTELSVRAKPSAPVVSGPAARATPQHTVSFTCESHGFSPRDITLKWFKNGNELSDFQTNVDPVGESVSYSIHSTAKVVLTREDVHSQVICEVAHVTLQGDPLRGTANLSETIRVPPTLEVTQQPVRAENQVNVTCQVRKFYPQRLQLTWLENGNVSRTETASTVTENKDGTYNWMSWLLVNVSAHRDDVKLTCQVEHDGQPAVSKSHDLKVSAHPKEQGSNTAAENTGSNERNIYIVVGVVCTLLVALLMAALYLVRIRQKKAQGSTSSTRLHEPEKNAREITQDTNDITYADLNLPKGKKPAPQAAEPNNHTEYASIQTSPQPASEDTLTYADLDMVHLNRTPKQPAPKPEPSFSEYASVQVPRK
T1 sequence (Q08722 whole entry, looked up): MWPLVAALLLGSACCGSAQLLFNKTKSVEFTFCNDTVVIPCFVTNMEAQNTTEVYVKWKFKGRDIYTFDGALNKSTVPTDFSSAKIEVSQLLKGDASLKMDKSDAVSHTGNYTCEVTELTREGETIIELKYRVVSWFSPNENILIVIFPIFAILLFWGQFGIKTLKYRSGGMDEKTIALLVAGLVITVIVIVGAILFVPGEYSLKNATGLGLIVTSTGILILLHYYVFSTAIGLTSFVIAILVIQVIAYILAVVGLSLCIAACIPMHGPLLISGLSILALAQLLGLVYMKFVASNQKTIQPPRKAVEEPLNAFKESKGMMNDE
Parathyroid hormone/parathyroid hormone-related peptide receptor (Homo sapiens), sequence (Q03431 whole entry, looked up): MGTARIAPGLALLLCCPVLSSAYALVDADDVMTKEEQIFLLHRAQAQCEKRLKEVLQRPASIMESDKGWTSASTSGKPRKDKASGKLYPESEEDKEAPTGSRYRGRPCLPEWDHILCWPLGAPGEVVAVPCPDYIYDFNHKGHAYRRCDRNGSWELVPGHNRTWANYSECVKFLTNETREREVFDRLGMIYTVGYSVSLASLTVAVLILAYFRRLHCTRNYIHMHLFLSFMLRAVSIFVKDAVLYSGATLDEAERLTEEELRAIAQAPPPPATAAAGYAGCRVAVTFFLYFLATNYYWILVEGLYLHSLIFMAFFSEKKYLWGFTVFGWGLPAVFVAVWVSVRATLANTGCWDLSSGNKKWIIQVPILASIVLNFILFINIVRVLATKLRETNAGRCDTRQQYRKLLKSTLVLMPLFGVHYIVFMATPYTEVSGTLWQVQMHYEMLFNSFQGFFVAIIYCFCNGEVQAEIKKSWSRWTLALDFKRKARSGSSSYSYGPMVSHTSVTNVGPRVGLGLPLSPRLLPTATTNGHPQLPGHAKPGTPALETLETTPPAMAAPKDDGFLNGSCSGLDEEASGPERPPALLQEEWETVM
Atrial natriuretic peptide receptor 1 (Homo sapiens), sequence (P16066 whole entry, looked up): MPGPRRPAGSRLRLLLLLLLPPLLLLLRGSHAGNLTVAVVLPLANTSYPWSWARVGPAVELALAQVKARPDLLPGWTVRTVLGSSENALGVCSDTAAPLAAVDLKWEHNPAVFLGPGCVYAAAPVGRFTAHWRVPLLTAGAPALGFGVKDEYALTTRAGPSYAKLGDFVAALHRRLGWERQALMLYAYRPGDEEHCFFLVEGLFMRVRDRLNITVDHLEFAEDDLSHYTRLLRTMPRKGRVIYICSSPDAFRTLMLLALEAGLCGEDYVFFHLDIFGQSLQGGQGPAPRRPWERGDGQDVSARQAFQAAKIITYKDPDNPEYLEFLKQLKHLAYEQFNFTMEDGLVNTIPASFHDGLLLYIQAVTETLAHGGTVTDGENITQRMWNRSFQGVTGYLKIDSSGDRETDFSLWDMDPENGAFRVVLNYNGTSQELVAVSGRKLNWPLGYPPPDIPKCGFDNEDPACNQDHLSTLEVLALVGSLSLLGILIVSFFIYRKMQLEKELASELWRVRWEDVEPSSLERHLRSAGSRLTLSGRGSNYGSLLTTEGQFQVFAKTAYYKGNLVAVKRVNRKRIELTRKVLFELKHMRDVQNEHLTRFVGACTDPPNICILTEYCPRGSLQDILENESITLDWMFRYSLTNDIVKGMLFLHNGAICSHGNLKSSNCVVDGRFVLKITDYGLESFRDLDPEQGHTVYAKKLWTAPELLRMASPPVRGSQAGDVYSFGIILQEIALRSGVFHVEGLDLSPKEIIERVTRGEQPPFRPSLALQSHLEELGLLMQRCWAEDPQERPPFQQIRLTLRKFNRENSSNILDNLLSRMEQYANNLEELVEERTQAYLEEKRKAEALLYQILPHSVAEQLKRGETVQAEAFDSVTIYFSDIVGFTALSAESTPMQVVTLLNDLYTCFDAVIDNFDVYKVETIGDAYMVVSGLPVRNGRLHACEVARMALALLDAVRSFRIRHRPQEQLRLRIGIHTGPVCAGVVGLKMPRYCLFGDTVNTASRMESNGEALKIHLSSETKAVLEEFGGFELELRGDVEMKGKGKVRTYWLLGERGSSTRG

## NC(=O)CN1CC(O)CC1=O (stereo not drawn)
[1]
  Potency: inactive
[2]
  Potency: inactive
[3]
  Potency: inactive
[4]
  Potency: inactive
[5]
  Potency: inactive
[6]
  outcome: inactive
[7]
  outcome: inactive
[8]
  Potency: inactive
[9]
  outcome: inactive
[10]
  Potency: inactive

## CC(C)NC(C)Cc1ccc(I)cc1 (stereo not drawn)
[1]
  Potency: inactive
[2]
  Potency: inactive
[4]
  Potency: inactive
[5]
  Potency: inactive
[11]
  Potency: inactive
[6]
  outcome: inactive
[8]
  Potency: inactive
[9]
  outcome: inactive
[10]
  Potency: inactive

## CC(=O)[O][Hg][c]1ccccc1
[1]
  Potency: 7.08 µM (active)
[2]
  Potency: 2.59 µM (active)
[3]
  Potency: 0.259 µM (active)

## C=C[C@@H]1CN2CCC1C[C@H]2[C@H](O)c1ccnc2ccccc12 (stereo partly drawn)
[12]
  Potency: 18.7 µM (active)
[10]
  Potency: inactive

## O=C1CCC[C@@H]2[C@H]3CCCN4CCC[C@@H](CN12)[C@@H]34
[12]
  Potency: inactive
[3]
  Potency: inactive
[10]
  Potency: inactive

## Cc1cc(O)ccc1Cl
[1]
  Potency: inactive
[2]
  Potency: inactive
[3]
  Potency: inactive
[10]
  Potency: inactive

## Cc1ccc(Cl)c(O)c1
[1]
  Potency: inactive
[2]
  Potency: inactive
[3]
  Potency: inactive
[11]
  Potency: inactive
[10]
  Potency: inactive

## O=C1C(I)=CC(=C(c2cc(I)c(O)c(I)c2)c2ccccc2C(=O)O)C=C1I
[1]
  Potency: inactive
[2]
  Potency: inactive
[3]
  Potency: inactive
[11]
  Potency: inactive
[10]
  Potency: inactive

## COC(=O)c1cncn1C(C)c1ccccc1 (stereo not drawn)
[1]
  Potency: inactive
[2]
  Potency: inactive
[3]
  Potency: inactive
[11]
  Potency: inactive
[10]
  Potency: inactive

## CC[C@@H](C(N)=O)N1CCCC1=O
[3]
  Potency: inactive
[4]
  Potency: inactive
[13]
  Potency: inactive
[5]
  Potency: inactive
[11]
  Potency: inactive
[6]
  outcome: inactive
[8]
  Potency: inactive
[9]
  outcome: inactive

## CN(C)NC(=O)CCC(=O)O
[3]
  Potency: inactive
[11]
  Potency: inactive
[10]
  Potency: inactive

## Nc1ccc(N=Nc2ccccc2)cc1
[3]
  Potency: inactive
